According to the supplement of paper PMC12532568:
Counter-ions that a name gives are not always drawn.

Tested on: Danio rerio larvae Tg(actc1b:ZsGreen-LC3), 3 dpf
Test: LC3 puncta relative area vs vehicle, without NH4Cl (log2 fold change); higher = more autophagosomes
Conditions: 10 µM; treatment time 16 h; NH4Cl: none
Method: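 Transgenic Tg(actc1b:ZsGreen-map1lc3) zebrafish larvae (2 dpf) were treated for 16 h with Tocris library compounds at 10 µM (n = 12 larvae per compound). Skeletal-muscle LC3 puncta area relative to body area was measured by high-content confocal imaging before and after 4 h of 100 mM NH4Cl (autophagic flux), normalised to vehicle (DMSO), and reported as log2 fold change.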

| Compound | LC3 puncta (log2) |
| --- | --- |
| CCCN[C@@H]1CCc2c(OC)cccc2[C@@H]1C [(+)-AJ 76 hydrochloride] | 0.121 |
| O=C1CCCN1CC#CCN1CCCC1 [Oxotremorine sesquifumarate] | -0.285 |
| CCCCCCC[n+]1ccc(-c2cc[n+](CCCCCCC)cc2)cc1 [DHBP dibromide] | 0.00945 |
| CC(N)Cc1cnc[nH]1 (stereo not given) | 0.372 |
| C=CCN1CC[C@]23c4c5ccc(O)c4O[C@H]2C(=O)CC[C@@]3(O)[C@H]1C5 [Naloxone hydrochloride] | 0.085 |
| CCCN(C/C=C/I)C1CCc2ccc(O)cc2C1 (stereo not given) [7-Hydroxy-PIPAT maleate] | -0.263 |
| CCCN(CCC)[C@@H]1CCc2c(OC)cccc2[C@@H]1C [(+)-UH 232 maleate] | 0.36 |
| O=C1NCN(c2ccccc2)C12CCN(CC1COc3ccccc3O1)CC2 (stereo not given) [Spiroxatrine] | 0.423 |
| CS(=O)(=O)Nc1ccc(Cc2noc(-c3ccc4[nH]cc(CCN)c4c3)n2)cc1 | 0.431 |
| CC(C)[C@@]1(NC(=O)[C@@H]2C[C@@H]3c4cccc5[nH]cc(c45)C[C@H]3N(C)C2)O[C@@]2(O)[C@@H]3CCCN3C(=O)[C@H](Cc3ccccc3)N2C1=O [Dihydroergocristine mesylate] | -0.412 |
| c1ccc2nc(N3CCNCC3)ccc2c1 [Quipazine dimaleate] | 0.115 |
| Oc1ccc2c3c1O[C@H]1c4[nH]c5ccccc5c4C[C@@]4(O)[C@@H](C2)N(CC2CC2)CC[C@]314 [Naltrindole hydrochloride] | 0.245 |
| CC(CN)CC(=O)O (stereo not given) [3-Methyl-GABA] | 0.26 |
| Fc1ccc(C(OCCN2CCN(C/C=C/c3ccccc3)CC2)c2ccc(F)cc2)cc1 | 0.527 |
| Clc1cccc(SC2CCNCC2)n1 [Anpirtoline hydrochloride] | 0.143 |
| CC(=O)N1CC[N+](C)(C)CC1 [4-Acetyl-1,1-dimethylpiperazinium iodide] | -0.21 |
| c1ccc(CC(c2ccccc2)N2CCCCC2)cc1 (stereo not given) [(?)-1-(1,2-Diphenylethyl)piperidine maleate] | 0.167 |
| COC(=O)[C@@H](N)CCCNC(=N)N[N+](=O)[O-] [L-NAME hydrochloride] | -0.0167 |
| c1ccc2c(c1)OCC(C1=NCCN1)O2 (stereo not given) [Idazoxan hydrochloride] | 0.411 |
| CC(C)C[C@H]1C(=O)N2CCC[C@H]2[C@]2(O)O[C@](NC(=O)[C@@H]3C=C4c5cccc6[nH]c(Br)c(c56)C[C@H]4N(C)C3)(C(C)C)C(=O)N12 [Bromocriptine mesylate] | 0.17 |

| Compound | LC3 puncta (log2) |
| --- | --- |
| Cc1cc(C)cc(C(=O)OC2C[C@H]3CC[C@@H](C2)N3C)c1 (stereo not given in full) [Tropanyl-3,5-dimethylbenzoate] | 0.0365 |
| CN1[C@@H]2CC[C@H]1C[C@@H](OC(=O)c1cc(Cl)cc(Cl)c1)C2 | 0.263 |
| OC1CCCCC1N1CCC(c2ccccc2)CC1 (stereo not given) [(?)-Vesamicol hydrochloride] | 0.548 |
| Oc1ccc2c3c1O[C@H]1c4c(c5ccccc5n4Cc4ccccc4)C[C@@]4(O)C(C2)N(CC2CC2)CC[C@]314 [N-Benzylnaltrindole hydrochloride] | 0.458 |
| Fc1ccc(C(OCCN2CCN(CCCc3ccccc3)CC2)c2ccc(F)cc2)cc1 | 0.491 |
| c1ccc(CCCCN2CCC(c3ccccc3)CC2)cc1 [4-PPBP maleate] | 0.0152 |
| C[C@H](N)Cc1cnc[nH]1 | 0.17 |
| NCC(CS(=O)(=O)O)c1ccc(Cl)cc1 (stereo not given) [Saclofen] | -0.022 |
| Cc1ccc(C[N+](C)(C)C)o1 [5-Methylfurmethiodide] | -0.0134 |
| O=C(O)/C=C/CO [trans-4-Hydroxycrotonic acid] | -0.0373 |
| c1ccc(CCCN2CCN(CCOC(c3ccccc3)c3ccccc3)CC2)cc1 | 0.0674 |
| CN1C(=O)CCS(=O)(=O)C1c1ccc(Cl)cc1 (stereo not given) [Chlormezanone] | -0.0101 |
| C=C(C)[C@H]1CN[C@H](C(=O)O)[C@H]1CC(=O)O [Kainic acid] | 0.377 |
| CN1C[C@H](CNC(=O)OCc2ccccc2)C[C@@H]2c3cccc4c3c(cn4C)C[C@H]21 [Metergoline] | 0.0502 |
| Cc1nc(N)sc1CCN [Amthamine dihydrobromide] | 0.0368 |
| O=c1[nH]oc2c1CCNC2 [THIP hydrochloride] | 0.233 |
| Cn1cnc(CCN)c1 [N?-Methylhistamine dihydrochloride] | 0.287 |
| S=C=Nc1cccc(C2(N3CCCCC3)CCCCC2)c1 [Metaphit] | 0.663 |
| C=CCN1C[C@H](C)N([C@H](c2ccc(C(=O)N(CC)CC)cc2)c2cccc(OC)c2)C[C@H]1C | 0.784 |
| C(=C\c1ccccc1)/CN1CCN(CCOC(c2ccccc2)c2ccccc2)CC1 | 0.421 |
